# Measurements taken from article PMC4336329 (PLoS ONE, 2015).
# The campaign covered roughly 310,000 compounds. About 2,200 (0.71%) showed an effect of 50% or more. The effect is printed as a negative number. The sample as a whole holds a higher share of strong results than the screen did.
# Target: human ether-à-go-go-related gene (hERG) potassium channel (human, UniProt Q12809)
# Assay: primary screen, population patch clamp on CHO cells stably expressing hERG; higher = less effect of the substance
# Sequence of human ether-à-go-go-related gene (hERG) potassium channel (Q12809 whole entry, looked up): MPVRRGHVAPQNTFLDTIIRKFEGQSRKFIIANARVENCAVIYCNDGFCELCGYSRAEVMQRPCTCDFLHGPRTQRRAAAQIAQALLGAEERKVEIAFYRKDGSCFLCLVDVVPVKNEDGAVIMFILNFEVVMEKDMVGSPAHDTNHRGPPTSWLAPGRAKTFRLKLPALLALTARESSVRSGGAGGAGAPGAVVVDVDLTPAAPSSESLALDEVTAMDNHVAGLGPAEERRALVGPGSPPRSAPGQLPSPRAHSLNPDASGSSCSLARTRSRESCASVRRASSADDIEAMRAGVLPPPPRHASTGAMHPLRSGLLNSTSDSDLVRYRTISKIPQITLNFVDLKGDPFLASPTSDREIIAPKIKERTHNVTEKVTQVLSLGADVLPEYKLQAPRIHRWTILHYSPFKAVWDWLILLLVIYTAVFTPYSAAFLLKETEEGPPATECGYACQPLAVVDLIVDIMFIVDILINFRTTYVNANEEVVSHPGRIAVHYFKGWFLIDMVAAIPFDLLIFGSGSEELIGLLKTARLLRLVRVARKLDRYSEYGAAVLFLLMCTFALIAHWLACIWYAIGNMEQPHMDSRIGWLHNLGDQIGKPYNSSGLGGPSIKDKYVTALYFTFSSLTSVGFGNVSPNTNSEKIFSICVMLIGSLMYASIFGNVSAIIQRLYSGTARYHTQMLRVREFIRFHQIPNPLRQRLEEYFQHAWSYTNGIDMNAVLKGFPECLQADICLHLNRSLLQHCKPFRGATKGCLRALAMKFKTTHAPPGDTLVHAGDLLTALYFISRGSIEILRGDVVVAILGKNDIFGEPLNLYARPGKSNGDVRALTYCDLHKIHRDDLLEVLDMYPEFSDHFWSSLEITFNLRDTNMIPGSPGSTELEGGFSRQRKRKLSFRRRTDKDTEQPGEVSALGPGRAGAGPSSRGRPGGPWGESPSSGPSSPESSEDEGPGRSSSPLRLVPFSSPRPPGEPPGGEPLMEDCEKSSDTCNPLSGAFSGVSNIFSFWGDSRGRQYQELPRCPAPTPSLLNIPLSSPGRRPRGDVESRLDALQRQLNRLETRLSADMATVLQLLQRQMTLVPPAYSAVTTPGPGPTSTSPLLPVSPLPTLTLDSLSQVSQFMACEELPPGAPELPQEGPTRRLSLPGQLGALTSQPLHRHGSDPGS
row,SMILES,"hERG current change (%, negative = inhibition) at 1uM [%]"
1,COc1ccc(N(C(=O)c2ccccc2OC)C2C=CS(=O)(=O)C2)c(OC)c1 (stereo not shown),14.4
2,CSc1ccc(CN(C)CC(=O)NCc2ccccc2)cc1,-11.1
3,O=C(c1ccc(F)cc1)C1CCN(C(=O)c2ccc(F)cc2)CC1,2.31
4,CC(CNC(=O)c1ccc(N)cc1)NC(=O)c1ccc(N)cc1 (stereo not shown),12
5,O=C(c1cccs1)N1CCCC(N2CCN(c3cccc(C(F)(F)F)c3)CC2)C1 (stereo not shown),-8.83
6,O=C(NCCCn1ccnc1)/C(=C/c1ccccc1)NC(=O)c1ccccc1,-47.6
7,C=CCn1c(SCC(O)Cn2c3ccccc3c3ccccc32)nnc1-c1ccco1 (stereo not shown),13.9
8,O=C(NCCCN1CCCC1)c1ccc(CS(=O)(=O)c2ccc(Cl)cc2)o1,18.1
9,CCCCNC(=O)CCc1nc2cccnc2n1Cc1ccccc1,-34.7
10,CCCCN(C)Cc1c(C)[nH]c2ccccc2c1=O,-8.8
11,Brc1cc2c(cc1Br)OCCOCCOCCO2,5.78
12,O=C(CN1CCN(C(=O)c2cncn2-c2ccc(F)cc2)CC1)Nc1ccccc1C(F)(F)F,-68.3
13,O=C(NCc1ccco1)c1c2c(nc3ccccc13)CCC2,3.32
14,O=C(O)c1ccc(NS(=O)(=O)c2cc(Cl)ccc2Cl)cc1O,4.19
15,COc1ccc(C[C@H]2CN3C(=NC[C@H]3Cc3ccccc3)N2CCNC(=O)c2ccc(C)c(Br)c2)cc1,-24.7
16,CCCN1C2=NCCCN2c2ccccc21.Cl,7.07
17,CC1(C)CC(=O)C(C=NCCN2CCN(CC(=O)Nc3ccc(Cl)cc3)CC2)=C(O)C1,2.52
18,CC1Cn2c(nnc2C23CC4CC(CC(C4)C2)C3)S1 (stereo not shown),7.65
19,COC(=O)/C=c1/s/c(=C(/C#N)C(=O)N2CCCCC2)n(-c2ccccc2)c1=O,9.76
20,O=C(Nc1cccc(Cl)c1N1CCCC1)c1ccco1,16.2
21,c1ccc(CC(Nc2ccccn2)c2ccccc2)cc1 (stereo not shown),-10.6
22,Cc1ccc2c(c1)N(C(=O)CCC(=O)NCCCN1CCOCC1)CC(C)O2 (stereo not shown),-1.87

row,SMILES,"hERG current change (%, negative = inhibition) at 1uM [%]"
1,Cc1cccc(NC(=S)Nn2cnnc2)c1C,10.9
2,O=C(N/C(=C\c1cccs1)C(=O)N1CCOCC1)c1cccs1,6.69
3,COc1cc(OC)cc(C(=O)N2CCN(Cc3ccccc3Br)CC2)c1,9.25
4,C(=C\c1ccccc1)/CSc1nnc(-c2cccnc2)n1Cc1ccco1,-51.9
5,OCCC1CN(Cc2cnc(-c3ccc(Cl)cc3)nc2)CCN1C1CCCC1 (stereo not shown),-62
6,CC[n+]1c(/C=C/c2ccc(OC)c(OC)c2)ccc2ccccc21.[I-],13.8
7,O=c1[nH]c2ccccc2n1C1CCCCC1,7.5
8,CCN1CCN(c2ccc(NC(=O)c3ccc(F)cc3)cc2Cl)CC1,-66.8
9,Cc1ccc(NC(=O)CSCC(=O)Nc2ccc(S(=O)(=O)N3CCOCC3)cc2)cc1,11.4
10,Cc1cc(Cl)c(OCCCNC2CCCC2)c(Br)c1.O=C(O)C(=O)O,-6.84
11,OCCC1CN(Cc2cccc3nccnc23)CCN1Cc1ccc(F)cc1 (stereo not shown),-7.96
12,COc1ccc(S(=O)(=O)Nc2ccccc2OC)cc1NC(=O)c1cc2ccccc2oc1=O,-4.91
13,COc1ccc(C(=O)C2CCCN(C(=O)CCc3ccccn3)C2)c(C)c1 (stereo not shown),9.98
14,CC(C)CCN(C(=S)Nc1cccc(C(F)(F)F)c1)C(C)c1ccccn1 (stereo not shown),10.7
15,COc1ccc(N2CCN(C(=O)c3cc(=O)c4cc(C)ccc4o3)CC2)cc1,-3.09
16,O=C(NCC1CCN(C(=O)c2ccc([N+](=O)[O-])cc2)CC1)c1ccc([N+](=O)[O-])cc1,-74.6
17,COc1cc(N(Cc2ccccc2)Cc2ccccc2)c2ncn(C(C)C)c2c1,8.78
18,CCOC(=O)C(=CNNc1c(C)csc1C(=O)OC)C(=O)OCC,16.7
19,CN1CCN(C(CNS(=O)(=O)c2ccc(Br)cc2)c2ccc3c(c2)OCO3)CC1 (stereo not shown),-59.5
20,COc1ccc(CNC(=O)CCCn2nc(C)c3c(C)n(-c4ccc(C)cc4)nc3c2=O)cc1,6.87
21,C=CCN1C=C2C(=O)C(C)(OC(=O)CCC(=O)OC)C(=O)C(Br)=C2C=C1c1ccc(OC)cc1 (stereo not shown),7.67
22,N/C(=N\N=C\c1ccc(O)cc1O)N[N+](=O)[O-],8.72

row,SMILES,"hERG current change (%, negative = inhibition) at 1uM [%]"
1,Cc1ccccc1N1CCN(S(=O)(=O)c2ccccc2)CC1,5.62
2,O=C(Nc1nccs1)c1nc[nH]c1C(=O)N1CCc2ccccc2C1,3.14
3,CCOC(=O)c1ccc(NC(=O)c2nc[nH]c2C(=O)NCCCNC(=O)c2[nH]cnc2C(=O)Nc2ccc(C(=O)OCC)cc2)cc1,13.8
4,Cc1cc(NC(=O)c2cc3cccc([N+](=O)[O-])c3[nH]2)ccc1F,11.5
5,O=C(Oc1c(-c2ccco2)oc2ccccc2c1=O)c1cccnc1,16.2
6,O=c1cc(O)c2c(=O)n(C3CCCCC3)c3ccccc3c2o1,10.4
7,COC(=O)c1ccccc1Nc1ccnc(Cl)n1,-6.9
8,O=C(c1ccc2c(c1)OCO2)C1CCCN(Cc2ccccn2)C1 (stereo not shown),-13
9,CC(C)Oc1ccc(Nc2ncnc3ccccc23)cc1.Cl,3.47
10,COc1cccc(/C=C/C(=O)OCC(=O)Nc2cc(C(F)(F)F)ccc2Cl)c1,8.68
11,CC1CCc2c(sc(NC(=O)C(=O)NCc3ccco3)c2C#N)C1 (stereo not shown),-63.6
12,Cc1nnc(SCC(=O)Nc2sc3c(c2C(N)=O)CCC(C)C3)[nH]c1=O (stereo not shown),10.6
13,C=CCN1C(=O)NC(=O)C(CCc2ccncc2)(CCc2ccncc2)C1=O,-12.3
14,COc1ccc(CN2CCCN(S(=O)(=O)c3ccc(Br)cc3)CC2)cc1,-75.6
15,CCCNC(=O)CCC(NS(=O)(=O)c1ccc(C)cc1)C(=O)NCCC (stereo not shown),7.66
16,COc1ccc(/C(C)=N/Nc2ccc(C(=O)O)cc2)cc1OC.O=S(=O)(O)O,11.7
17,CCOc1ccc(S(=O)(=O)NCC2CCCO2)c2ccccc12 (stereo not shown),4.4
18,Cc1ccc(-c2c[n+]3c(n2-c2ccccc2)CCC3)cc1.[Br-],1.57
19,COc1cc(C(=O)N(C)CC2CCN(CCc3cccc(C(F)(F)F)c3)CC2)ccc1C,-63.8
20,CCN(CC)CCCN(C(=O)Cn1nnc(-c2ccc(OC)c(OC)c2)n1)C(C(=O)NC(C)(C)C)c1ccc(F)cc1 (stereo not shown),-25.2
21,CC1CCC(NC(=O)Cn2c3c(c(-c4ccccc4Cl)cc2=O)CCC3)CC1 (stereo not shown),9.99
22,CC(C)Oc1ccc(S(=O)(=O)N2CCOCC2)cc1NC(=O)C1=COCCO1,11

row,SMILES,"hERG current change (%, negative = inhibition) at 1uM [%]"
1,COc1ccccc1Nc1nc(N)nc(CN2CCN(Cc3ccccc3)CC2)n1,-76.6
2,O=C(Nc1c(C(=O)N2CCN(c3ccccn3)CC2)oc2ccccc12)c1ccc([N+](=O)[O-])cc1,-4.07
3,OCC1(CCOc2ccccc2)CCN(Cc2cccn2-c2ncccn2)CC1,-82.4
4,OCCC1CN(CC#Cc2ccccc2)CCN1C1CCCC1 (stereo not shown),-7.79
5,CCOC(=O)C1=C(Cc2ccc(F)cc2)C(=O)c2ccccc2C1=O,6.27
6,CCCCCn1c(NC(=O)c2ccco2)c(C(=O)OCC)c2nc3ccccc3nc21,-73.9
7,CC(=O)Nc1ccc(OC(=O)c2cc3cc(Br)cc(Br)c3oc2=O)cc1,5.16
8,COc1ccc(CCNC(=O)c2[nH]c(C)c(C(C)=O)c2C)cc1,10.9
9,COC(=O)c1cc(S(=O)(=O)NCC2CCN(Cc3ccc(F)cc3)CC2)c[nH]1,7.24
10,COc1cc(OC)cc(-c2nc(SCC(=O)Nc3ccccc3F)n[nH]2)c1,11.9
11,CCn1c2ccccc2c2cc(CNCc3ccc(OC)cc3OC)ccc21.O=C(O)C(=O)O,-47.5
12,CC(C)CN1CCC(=O)N([C@H](COc2ccccc2)c2ccccc2)CC1,-64.3
13,CCOc1ccc(Br)cc1S(=O)(=O)NC1CC(C)(C)NC(C)(C)C1,17
14,CS(=O)(=O)Nc1ccc(C(=O)NCc2ccco2)cc1,16.3
15,CCCNC(=O)c1ccc(N2CC3CC(C2)c2cccc(=O)n2C3)c(NC(=O)Nc2ccc(CC)cc2)c1 (stereo not shown),-56.1
16,COc1ccccc1N1CCN(C(=O)c2cc(=O)c3cc(C)ccc3o2)CC1,-8.99
17,COc1ccccc1N1CCN(CCCCOc2cccc3ccccc23)CC1.Cl,9.44
18,O=C(NCCc1ccccc1)c1cnc2ccccn2c1=O,8.72
19,COc1ccccc1CNC(=O)CN1CCC(n2cnc3cc(F)ccc32)CC1,-59.1
20,CNc1ccccc1C(=O)OCC(=O)c1ccc(F)cc1,7.17
21,Cc1nn(C)c(C(=O)N2CCc3ccccc32)c1Br,4.79
22,Cc1cc([N+](=O)[O-])ccc1NC(=O)CN1CCN(Cc2ccccc2)CC1,-73.7
